# Measured values: ChEMBL document CHEMBL3988442, “University of Dundee, Small-Polar-MMV Screening Library” (2021)
# Screen size: about 48,000 compounds; about 13,000 (27%) showed an effect of 50% or more. This is one part of the list.
# System: Wolbachia pipientis
# Test: Anti-Wolbachia Cell-Based Screen
# Type: functional
# Design: scale not given: in the data most compounds retested in dose-response had high values
# Conditions: 5 µM
row,SMILES,Percent Effect [%]
1,Cc1nnc(N2CCN(C)C3(CCC(=O)N(CCO)CC3)C2)s1 (stereo not given),-2.989
2,CN(C)c1ccc(NC(=O)NCc2cccs2)cn1,-3.387
3,CC(C)(C)n1cc(C(=O)N2CCN(Cc3ccccc3F)CC2)cn1,-9.517
4,CC(C)N(C)CCCNC(=O)c1cnc(-c2ccccc2)nc1,-3.501
5,NC(=O)C1CCN(CC(=O)N2CCCC2c2ccsc2)CC1 (stereo not given),-14.97
6,Cc1nc(CC(=O)N2CCC(c3nn(C)c4ncccc34)CC2)cs1.Cl,92.52
7,Nc1nc(N2CCCCC2)ncc1C(=O)NCc1ccc(F)c(Cl)c1,94.05
8,CC(C)CN1CCO[C@H]2CCN(c3cnccn3)CC[C@@H]21.O=C(O)C(F)(F)F,107
9,O=C(Nc1ccc2c(c1)OCO2)N1CCN(CCn2ccnc2)CC1,-13.91
10,O=C(NCC1CC1)Nc1cccc(N2CCN(CC3CC3)CC2)c1,0.3476
11,CCc1cc(N(C)Cc2nonc2C)nc(N2CCOCC2)n1,-1.429
12,COC(=O)c1cccc(S(=O)(=O)NC(=O)c2cccc(OC)c2OC)c1,4.901
13,Cc1cc(C)c(NC(=O)Nc2cnn(CC(O)CN(C)C)c2)c(C)c1 (stereo not given),101.9
14,O=C(c1cnccn1)N1CC[C@H]2[C@H]1CCN2S(=O)(=O)C1CC1,-1.574
15,CCc1[nH]ncc1C(=O)N1CCCN(Cc2cnn(C(C)C)c2)CC1,-9.524
16,O=C1NCC2(CCCN(C(=O)Nc3ccc4occc4c3)CC2)O1 (stereo not given),-22.41
17,Cc1ccc(OC2CCN(C(=O)C(C)Cn3cccn3)CC2)cc1 (stereo not given),-8.941
18,Cn1cc(CN2CCOC(CCNC(=O)c3ccsc3)C2)cn1 (stereo not given),-1.141
19,O=C(Cc1cccc(F)c1)NCCNCc1cccc(O)c1,-5.303
20,Cc1csc(N2CCN(C(=O)CCc3ccccn3)CC2)n1,1.737
21,O=C(NCCc1ccccn1)C1=NN(c2ccccc2)C(=O)CN1,14.32
22,Cn1cc(C[C@H]2[C@H](O)CCN2C(=O)C2CCCC2)cn1,-2.611
23,Cc1ccc(NC2CCN(C(=O)CCc3ccncc3)CC2)nn1,118.5
24,Cn1ccnc1C(=O)N1CCC2(CCN2c2ncccn2)C1.O=C(O)C(F)(F)F (stereo not given),99.87
25,CN(C)C(=O)N1CCN(C(=O)Nc2nc(-c3ccccc3)ns2)CC1,-9.811

row,SMILES,Percent Effect [%]
1,Cc1cnc(N2CCC3(CC2)CC(NS(C)(=O)=O)CO3)nc1 (stereo not given),-15.37
2,CC(C)(C)C(=O)NCCC(=O)NC(C)(C)c1ccc2c(c1)OCCO2,1.419
3,O=C(Cc1cccc(F)c1)N1CCc2ncnc(NC3CCC3)c2CC1,110
4,CC(C)CCN(C(=O)Nc1cccc(C(=O)N(C)C)c1)C1CC1,-4.492
5,COc1cccc(OCC2CCCN(C(=O)CCc3cc(O)no3)C2)c1 (stereo not given),-4.281
6,CCNC(=O)NC(=O)C(C)Nc1ccccc1OCCOC (stereo not given),1.487
7,Cc1noc(C)c1CN1CCn2c(COC(C)C)nnc2C1,-15.51
8,c1ccc2oc(CCCN3CCCCC3Cn3cncn3)nc2c1 (stereo not given),92.19
9,CCCn1c(O)nnc1SCC1OCCc2ccccc21 (stereo not given),5.121
10,Fc1cnc(N2CCCn3c(nnc3Cn3cccn3)C2)nc1,-21.77
11,CC(C)CCN1CC2(CCCN(C(=O)c3cscn3)C2)CCC1=O (stereo not given),-17.51
12,O=C(NCCc1ccccc1)C1CCN(C(=O)Cn2cncn2)C1 (stereo not given),175.5
13,CCC1CN(c2cnn(C)c(=O)c2Cl)CCO1 (stereo not given),22.68
14,O=C(Cc1ccncc1)N1C[C@@H]2CC[C@H](C1)N(Cc1ccccc1)C2=O,6.116
15,CCC(=O)NC1CCN(c2cccc(CC)c2)CC1,-2.51
16,O=C(O)C1CCN(C[C@H]2CC[C@@H](Cc3ccc4c(c3)OCO4)O2)CC1,4.381
17,CN(Cc1noc2c1CCCC2)C(=O)Cn1c(=O)cnc2ccccc21,5.556
18,Nc1ccnc(CNc2cc(F)ccc2OCC2CCCO2)n1 (stereo not given),-8.979
19,CN1CCN([C@@H]2CCN(CC3CCOC3)[C@H]2Cc2cnn(C)c2)CC1.O=C(O)C(F)(F)F.O=C(O)C(F)(F)F.O=C(O)C(F)(F)F (stereo not given in full),-10.32
20,Cc1nc(C)n(CCCNc2ncnc3onc(C)c23)n1,1.931
21,COCC(=O)NCc1ccc(-c2ccccc2C(=O)O)cn1,123.3614
22,OCCn1cc(CN2CCN(CCOCC(F)(F)F)CC2)cn1,2.281
23,CC(C)N(C)Cc1cncc2c1CCN(C(=O)c1cccc(C#N)c1)C2.Cl.Cl,-11.44
24,CNc1nc(N2CCN(CC=C(C)C)C(CCO)C2)nc2c1CCC2 (stereo not given),-3.074
25,CCc1nc(Cn2nc(C3CCNCC3)n(-c3ccccc3)c2=O)cs1,10.87

row,SMILES,Percent Effect [%]
1,O=C(c1ccc[nH]1)N1CCN(CC2CCOc3ccccc3C2)CC1 (stereo not given),-0.508
2,Cc1ccccc1N1CCN(C(=O)c2cscn2)C(C)C1 (stereo not given),6.365
3,Cc1ccc(-c2cn[nH]c2C2CCCN(c3cc(N)ncn3)C2)cc1 (stereo not given),-31.64
4,CC(C)c1ccc(OCCC(=O)N(C)C)cc1,6.13
5,COc1ccc(CNC(=O)CNc2ccccc2OC)cc1,-12.04
6,CC(C)COC(C)C(=O)NCc1ccc(F)cc1 (stereo not given),52.08
7,Cc1nnc(C2Cc3ccccc3CN2Cc2c(C)noc2C)o1 (stereo not given),100.9
8,CC(C)N1CCCC2(CCN(Cc3noc(C4CCCC4)n3)C2)C1=O (stereo not given),17.18
9,Cc1ccc(N2Cc3cnn(C)c3C(COCC3CC3)C2)nn1.O=C(O)C(F)(F)F.O=C(O)C(F)(F)F (stereo not given),105.5
10,O=C(Nc1cccc(F)c1)N1CCN(Cc2noc(C3CC3)n2)CC1,-10.54
11,Cc1ccc(OC2(C(=O)N(C)Cc3ccoc3)CCNCC2)cc1,-12.66
12,O=C(O)C(F)(F)F.O=C(O)C(F)(F)F.O=C1CC[C@]2(CC[C@@H](NC3CCOC3)CC2)N1Cc1ccncc1 (stereo not given in full),-47.26
13,CCOc1c(Br)cc(CNC(C)c2nnc3n2CCC3)cc1OC (stereo not given),-3.79
14,O=C(Nc1ccc(Cl)cn1)c1cncc(C2CCNCC2)n1,119.3
15,NC(=O)C1CCN(c2nccc(-c3c[nH]nc3C3CCCCC3)n2)CC1,81.82
16,CC(C)(C)Oc1ccncc1NCc1cscn1,-14.11
17,CS(=O)(=O)CCNC(=O)NCCc1cc2ccccc2o1,-10.03
18,CSCc1noc(CN2CC3(CCCC3)CC2=O)n1,-12.65
19,CC(C)(C)c1ncc(C(=O)NCCNC(=O)c2ccccc2)s1,3.571
20,O=C(Cc1cccnc1)N1CCC2(CCN(CC3CCCCC3)C2)CC1.O=C(O)C(F)(F)F.O=C(O)C(F)(F)F,8.236
21,COc1ccc(N2CCN(Cc3noc(CC(C)C)n3)C(C)C2=O)cc1 (stereo not given),87.05
22,CNS(=O)(=O)CCCNC(C)(C)c1nc(C)cs1,1.727
23,COc1ccc(S(=O)(=O)N2CCC[C@@H]3CN(C(=O)C4CC4)C[C@@H]32)cc1,61.28
24,O=C(c1ccc[nH]1)N1CCOCC12CCCC2,75.31
25,N#Cc1ccc(N2CCC3(CC2)CC(Oc2cccnc2)CO3)cc1.O=C(O)C(F)(F)F (stereo not given),18.7

row,SMILES,Percent Effect [%]
1,COC(=O)c1cccc(C(=O)N(C)Cc2cccc(O)c2)c1,112.7
2,CCn1nc(C)c(-c2cncn2CCN(C)C2CCCC2)c1C.Cl,94.51
3,CC(=O)Nc1ccc(C(=O)Nc2cnc3n2CCCC3)c(C)c1,-9.74
4,CC(C)c1cc(NC2CCCN(C(=O)c3cccs3)C2)ncn1 (stereo not given),-8.38
5,O=C1CN(Cc2cc(O)c3cccc(F)c3n2)CCN1C1CCCC1,-1.558
6,COC[C@@]12CCO[C@@H]1CCN(C(=O)COc1ccccc1OC)C2,3.153
7,Cc1cccc(C(=O)N2C[C@@H]3COC[C@@H](CC(=O)N4CCCC4)[C@@H]3C2)n1.O=C(O)C(F)(F)F,117.6
8,Cc1cc(C)n(CC(C)NCCN2CCc3ccccc32)n1 (stereo not given),20.38
9,CNc1nc(C(=O)N2CCN(c3ccc(Cl)c(Cl)c3)CC2)cs1,91.42
10,CC(=O)N[C@H]1C[C@@H](c2nc(-c3ccc4c(c3)OCO4)no2)N(C)C1,-4.728
11,CCN(C)c1ccc(CNS(=O)(=O)C2CCOCC2)cc1F,3.098
12,CCN1C(=O)CC(c2cnn(C)c2)C12CCN(C(=O)c1ccc[nH]1)CC2 (stereo not given),13.05
13,CCc1nnc(CN2CCCC(c3cc(C(F)(F)F)[nH]n3)C2)o1 (stereo not given),-1.93
14,Cc1nn(C)c2nc(N(C)CCN(C)C3CCCC3)sc12,-5.269
15,COc1ccc(CCC(=O)N2CCCC(n3cncn3)C2)cc1 (stereo not given),106.9
16,CCOc1cccc(C(C)NCc2ccc(OC)c(OC)c2OC)c1 (stereo not given),2.292
17,O=C(O)C(F)(F)F.O=C(c1cnccn1)N1C[C@@H]2C[C@@H](c3nc(C4CC4)cs3)O[C@@H]2C1,97.61
18,CCCn1ncc(CN(Cc2cccnc2)Cc2cccs2)c1C,103.6
19,CC(C)(C)c1nnc2n1C(C(=O)N1CCOCC1)CC2 (stereo not given),111.9
20,CC(C)(C)CNC[C@H]1Cn2c(-c3ccccc3)cnc2CO1,-15.45
21,CCc1cnc(N2CC[C@H]3[C@H]2CC(=O)N3c2cccnc2)nc1.O=C(O)C(F)(F)F.O=C(O)C(F)(F)F,-6.023
22,Cc1ccsc1[C@@H]1CCN(C(=O)CCCn2cncn2)C[C@H]1O,10.3
23,CC(C)Oc1cccc(C(=O)C2CCCN(C(=O)c3ccnn3C)C2)c1 (stereo not given),-5.247
24,O=C1N[C@@H]2CCN(C(=O)C3CC3)[C@@H]2C(=O)N1c1ccc(F)cc1,-5.922
25,COC(=O)C1CN(Cc2ccn(-c3ccc(F)cc3)n2)C[C@@H](C)O1 (stereo not given in full),-6.737
